Experimental data published in PubChem BioAssay AID589 (National Center for Advancing Translational Sciences (NCATS), 2007).
About 6,200 (11%) of roughly 59,000 compounds were called active. Roughly 9% stayed inconclusive and do not appear here. Rule as the data show it: active = max dye-equivalent concentration above about 10 nM; inconclusive = mostly about 1.1 nM to 9.6 nM; inactive = weaker than that. Shown is part of a subset that was picked to be rich in actives.

experiment: qHTS Assay for Spectroscopic Profiling in 4-MU Spectral Region; conditions: compound autofluorescence, 340/450 nm, 4-MU equivalents; stronger effect = higher value
Summary of the method: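 Compounds in 100 mM Tris, pH 8.0, incubated 15 min at room temperature, then fluorescence read at 340 nm excitation/450 nm emission. Signal converted to 4-MU dye-equivalent concentration using an on-plate six-point 4-MU standard curve.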

| Structure (SMILES) | max dye-equivalent concentration |
| --- | --- |
| CCCc1cc(=O)oc2c(C)c(O)c(CN3CCCCC3)cc12 | 7800 nM (active) |
| C/C=C1\C(=O)C[C@@H]2[C@@H]3CCC4=CC(=O)CC[C@@]4(C)[C@H]3CC[C@@]12C | 12 nM (active) |
| O=C(Nc1ccc2c(c1)nc1n2CCCCC1)c1cc(S(=O)(=O)N2CCOCC2)ccc1Cl | inactive |
| CCOc1ccc(NC(=O)N(CCC(C)C)C(C)c2ccco2)cc1 (stereo not given) | inactive |
| COc1ccc(NC(=O)c2c(SC)nsc2SC)cc1 | inactive |
| COc1ccc(CCN2C(=O)c3[nH]nc(-c4ccccc4O)c3C2c2ccc(C)cc2)cc1OC (stereo not given) | 110 nM (active) |
| CC(=O)Nc1ccc(N2CCOCC2)c(C(=O)Nc2cccc(C)c2)c1 | inactive |
| O=C(O)C1CCCN1S(=O)(=O)c1ccc2c(c1)CCC2 (stereo not given) | inactive |
| Cc1nc(NC(=O)C23CCC(C)(C(=O)O2)C3(C)C)sc1C (stereo not given) | inactive |
| Cc1ccc(OCc2nc(C#N)c(N3CCCC3)o2)cc1 | inactive |
| COc1ccc(-n2nnnc2SCC(=O)c2ccc(OC)c(OC)c2)cc1 | inactive |
| NC[C@@H]1O[C@H](O[C@@H]2[C@H](O[C@@H]3O[C@H](CO)[C@@H](COC[C@H]4O[C@@H](CN)[C@@H](O)[C@@H](O)[C@@H]4N)[C@@H]3O)[C@@H](O)[C@@H](N)C[C@H]2N)[C@@H](N)[C@H](O)[C@@H]1O | inactive |
| COc1ccc(S(=O)(=O)N2CCN(C(=O)c3cccs3)CC2)cc1OC | 3300 nM (active) |
| CCCOc1ccccc1C(=O)NCCCC(=O)O | inactive |
| COc1ccc(S(=O)(=O)N2CCCC(C(=O)N3CCN(C)CC3)C2)cc1C (stereo not given) | inactive |
| Cc1ccc(-c2c3c(=O)n(C)c(=O)n(C)c3cn2-c2ccccc2O)cc1 | inactive |
| Nc1nc2n(n1)C(c1ccco1)CC(c1ccc(Cl)c(Cl)c1)N2 (stereo not given) | inactive |
| COc1ccccc1NC(=O)CSc1nc2sc(C)c(C)c2c(=O)n1Cc1ccco1 | inactive |
| COc1ccc(S(=O)(=O)Nc2c(C)n(C)n(-c3ccccc3)c2=O)cc1 | inactive |
| COCCCn1c(CCC(=O)O)ccc1-c1ccc(F)cc1 | 1600 nM (active) |
| c1coc(CNc2ncnc3ccccc23)c1 | inactive |
| COc1ccc(-n2c(C)nc3c(cnn3-c3ccccc3)c2=O)cc1 | inactive |

| Structure (SMILES) | max dye-equivalent concentration |
| --- | --- |
| O=c1c2cc3c(=O)n(CC4CCCO4)c(=O)c3cc2c(=O)n1CC1CCCO1 (stereo not given) | inactive |
| Cc1ccc(CNC(=O)C2CC(=O)N(C3CCCCCCC3)C2)cc1 (stereo not given) | inactive |
| CCN(CC)S(=O)(=O)c1cc(C(=O)Nc2ccccn2)ccc1C | inactive |
| COc1ccc(OC)c(NC(=O)CN2CCN(C(=O)c3ccco3)CC2)c1 | inactive |
| CC(=O)Nc1ccc(S(=O)(=O)NCCc2ccccc2)cc1 | inactive |
| COc1ccccc1CNc1cc(-c2ccccc2CN(C)C)ncn1 | inactive |
| COc1ccccc1NC(=O)c1ccc(C)s1 | inactive |
| COC(=O)C1=C(C)NC(=O)NC1/C=C/c1ccccc1 (stereo not given) | inactive |
| CCOC(=O)c1[nH]c2ccc(OC)cc2c1NC(=O)N1CCOCC1 | 130 nM (active) |
| Cc1cccc(Cn2c(N3CCN(c4ccccc4)CC3)nc3c2c(=O)n(C)c(=O)n3C)c1 | inactive |
| COc1ccc(F)cc1S(=O)(=O)Nc1ccc2c(c1)OCO2 | inactive |
| COc1ccc(C(=O)N/N=C2/C(=O)c3c(C)cc(C)cc3CC2(C)C)cc1 | inactive |
| CCn1c(SCC(=O)c2ccc(Cl)s2)nnc1-c1cccs1 | inactive |
| O=C(c1cccs1)N1CCN(C(=O)N2CCOCC2)CC1 | inactive |
| O=C(Oc1ccc2c(c1)CCC2)N1CCOCC1 | inactive |
| CCOc1ccc2[nH]c(=O)c(C(c3nnnn3CCOC)N3CCOCC3)cc2c1 (stereo not given) | 720 nM (active) |
| Cc1ccc(S(=O)(=O)C(C#N)c2nc3ccccc3nc2N2CCCC2)cc1C (stereo not given) | 150 nM (active) |
| COC(=O)c1c(NC(=O)c2cccs2)sc2c1CCCC2 | 90 nM (active) |
| Cn1c(=O)n(CCc2ccccc2)c(=O)c2c1nc1n2CCCN1c1ccccc1 | inactive |
| O=C(NCc1ccc2c(c1)OCO2)c1ccc2c(c1)C(=O)N(CC1CCCO1)C2=O (stereo not given) | inactive |
| O=c1[nH]c(-c2cccs2)nc2ccccc12 | inactive |
| O=C(CCc1ccccc1)Nc1cccc(-c2nnc(-c3ccco3)o2)c1 | inactive |

| Structure (SMILES) | max dye-equivalent concentration |
| --- | --- |
| O=C(c1ccc2c(c1)OCCO2)C1CCN(S(=O)(=O)c2cccc(F)c2)CC1 | 12 nM (active) |
| O=C(c1ccc([N+](=O)[O-])cc1)[C@@H](Br)[C@@H](Br)c1ccnc2ccccc12 | inactive |
| COc1cccc(-c2nnc(N(C)C(=O)c3ccno3)s2)c1 | 34 nM (active) |
| O=C(c1cccnc1NCc1ccccc1)N1CCOCC1 | inactive |
| Cc1cc(Cl)c(S(=O)(=O)NCCC(=O)O)cc1OCC(N)=O | inactive |
| CCc1ccc(NC(=O)CSc2nnc(-c3cnccn3)n2Cc2ccco2)cc1 | inactive |
| O=C1CCCC2=C1C(c1cccs1)n1nc(SCc3ccccc3)nc1N2 (stereo not given) | 110 nM (active) |
| Cc1ccsc1CNn1cnnc1SCc1ccccc1F | inactive |
| COc1ccc(OC)c(C(c2nnnn2C(C)(C)C)N2CCc3ccccc3C2)c1 (stereo not given) | inactive |
| Cc1cc(=O)[nH]c(SCC(=O)N2c3ccccc3CC2C)n1 (stereo not given) | inactive |
| Oc1c(C(c2ccccn2)N2CCOCC2)ccc2cccnc12 (stereo not given) | inactive |
| Cn1c(=O)c2c(nc(N3CCCCCC3)n2CC(O)COc2ccc(Cl)cc2)n(C)c1=O (stereo not given) | 38 nM (active) |
| CSc1nsc(SC)c1NC(=O)OC1CCCCC1 | inactive |
| Cc1ccccc1N1CC(c2nc3ccccc3[nH]2)CC1=O (stereo not given) | inactive |
| CC(=O)OCc1cc2cc(C)ccc2[nH]c1=O | inactive |
| c1ccc2c(CNn3cnnc3)cccc2c1 | inactive |
| CC(C)C(=O)N1CCN(c2nc(-c3ccccc3)c3c(c2C#N)CC(C)(C)OC3)CC1 | 190 nM (active) |
| CS(=O)(=O)N(CC(=O)NCc1ccco1)c1ccc2c(c1)OCO2 | 27 nM (active) |
| CCOc1cc(CN2CCN(C(=O)CC(C)C)CC2)ccc1OC | inactive |
| COC(=O)c1sc(=S)n(-c2ccccc2)c1N | inactive |
| CCOC(=O)N1CCN(Cc2oc(CO)cc(=O)c2O)CC1 | inactive |
